Measurements: PubChem BioAssay AID1259421 (Broad Institute, 2018)
“And” between values parts separate entries of the source, which are not always exact repeats. Equal values may be shown once. In all, about 6,400 compounds went through this assay and about 610 (9.5%) were called active. Rule as the data show it: active = activity change below about -70%; inconclusive = no clear call, values can overlap the other calls; inactive = above that. The entries come from a sample that favours actives as a whole. A structure can be active in one record and inactive in another.

Test: Toxoplasma gondii ME49Luc growth in HeLa cells, luciferase, no IFN-y, primary screen (AID 1259421)
Details: T. gondii ME49Luc in HeLa, 72 h, stronger effect = lower value, concentration not given here

| Compound | activity change, negative = inhibition |
| --- | --- |
| COc1cc2ncnc(Nc3ccc(F)c(Cl)c3)c2cc1OCCCN1CCOCC1 | 15.9% (inactive) |
| CC(C)(C)NCC(O)COc1nsnc1N1CCOCC1 (stereo not given) | -0.1% (inactive) |
| O=C(Nc1ccncc1)c1cc([N+](=O)[O-])ccc1Cl | -81.1% (active) and -86.9% (active) |
| Cc1onc(-c2ccccc2)c1C(=O)N[C@@H]1C(=O)N2[C@@H](C(=O)O)C(C)(C)S[C@@H]12 | 3.42% (inactive) |
| CN(C)[C@@H](CCOc1cccc2ccccc12)c1ccccc1 | 16.9% (inactive) |
| O=Cc1ccc(CO)o1 | 3.95% (inactive) |
| COc1cc(OC)c2c(=O)cc(-c3ccccc3)oc2c1 | 147% (inactive) |
| CC1(c2ccccc2)OC(C(=O)O)=CC1=O (stereo not given) | 15.7% (inactive) |
| COc1cc([C@@H]2c3cc4c(cc3[C@@H](O[C@@H]3O[C@@H]5CO[C@@H](C)O[C@H]5[C@H](O)[C@H]3O)[C@H]3COC(=O)[C@H]23)OCO4)cc(OC)c1O | -10.1% (inactive) and -3.38% (inactive) and 9.65% (inactive) |
| COc1cccc(N2CCN(C3=Nc4c(F)cccc4[C@H](CC(=O)O)N3c3cc(C(F)(F)F)ccc3OC)CC2)c1 | -1.57% (inactive) |
| COc1cc(-c2ncn(/C=C\C(=O)OC(C)C)n2)cc(C(F)(F)F)c1 | -86.8% (active) |
| C[C@@H](NCCCc1cccc(C(F)(F)F)c1)c1cccc2ccccc12 | 58.2% (inactive) |
| CC(=O)OC[C@H]1O[C@@H](n2ccc(=O)[nH]c2=O)[C@H](OC(C)=O)[C@@H]1OC(C)=O | 8.3% (inactive) |
| Cc1ccc(/C=C2\C(=O)C3(C)CCC2C3(C)C)cc1 (stereo not given) | 2.27% (inactive) |
| C[n+]1cccc(C(=O)O)c1 | 14.5% (inactive) |
| CN(C)c1cc(NC(=O)CNC(C)(C)C)c(O)c2c1C[C@H]1C[C@H]3[C@H](N(C)C)C(=O)C(C(N)=O)C(=O)[C@@]3(O)C(=O)C1C2=O (stereo not given in full) | 5.81% (inactive) |
| COc1ccc2c(c1)CCC1C2CC[C@@]2(C)C1CC[C@@H]2O (stereo not given in full) | -9.49% (inactive) |
| OCCN1CCN(CC/C=C2/c3ccccc3Sc3ccc(C(F)(F)F)cc32)CC1 | -74.2% (active) |
| COc1ccc(-c2cc3c(C)nc(N)nc3n(C3CCC(OCCO)CC3)c2=O)cn1 (stereo not given) | -79.8% (active) |
| COc1cc(/C=C/C(=O)O[C@H]2CC[C@]34CC35CC[C@]3(C)[C@@H](C(C)CCC=C(C)C)CC[C@@]3(C)C5CCC4C2(C)C)ccc1O (stereo not given in full) | 9.65% (inactive) |
| O=C(Cc1ccc(-c2ccc(OCCN3CCOCC3)cc2)cn1)NCc1ccccc1 | -55.5% (inactive) |
| CCOC(=O)C(CCc1ccccc1)NC1CCc2ccccc2N(CC(=O)O)C1=O (stereo not given) | 3.98% (inactive) |

| Compound | activity change, negative = inhibition |
| --- | --- |
| N#C/C(=C/c1ccc(O)c(O)c1)C(N)=O | 7.91% (inactive) |
| O=C1NC(O)CCN1[C@@H]1O[C@H](CO)[C@@H](O)[C@H]1O (stereo not given in full) | -5.72% (inactive) |
| Cc1ccc2c(c1)C(=O)[C@]1(O)CCN(c3ccccc3)C1=N2 | 7.51% (inactive) |
| CC1(C)CC(=O)C(C2C3=C(CC(C)(C)CC3=O)Oc3ccccc32)C(=O)C1 (stereo not given) | 4.42% (inactive) and -1.95% (inactive) |
| CO[C@H]1C=CO[C@@]2(C)Oc3c(C)c(O)c4c(O)c(c(/C=N/N5CCN(C6CCCC6)CC5)c(O)c4c3C2=O)NC(=O)/C(C)=C\C=C[C@H](C)[C@H](O)[C@@H](C)[C@@H](O)[C@@H](C)[C@H](OC(C)=O)[C@@H]1C | -5.33% (inactive) |
| CN(C)Cc1c(C(=O)NCCOc2ccc(C(=O)NO)cc2)oc2ccccc12 | -78.9% (active) |
| CCOC(=O)c1c(C)[nH]c2ccc3c(c12)CN1CCc2cc(OC)ccc2C1O3 (stereo not given) | 5.91% (inactive) |
| Fc1ccc(-c2nc3n(c2-c2ccncc2)CCS3)cc1 | -79.8% (active) |
| COc1cc(/C=C2\CCCN([C@@H](C)c3ccc(F)cc3)C2=O)ccc1-n1cnc(C)c1 | -5.26% (inactive) |
| C[C@]12C=CC(=O)C=C1CCC1C2C(=O)C[C@@]2(C)C1CC[C@]2(O)C(=O)CO (stereo not given in full) | -0.495% (inactive) |
| Cc1cc(=O)c(C(=O)N[C@@H](C(=O)N[C@@H]2C(=O)N3C(C(=O)O)=C(CSc4nnnn4C)CS[C@H]23)c2ccc(O)cc2)c[nH]1 | 9.23% (inactive) |
| COC(=O)[C@H]1[C@H]2C[C@@H]3c4[nH]c5ccccc5c4CCN3C[C@H]2C[C@@H](OC(=O)c2cc(OC)c(OC)c(OC)c2)[C@@H]1OC | -2.54% (inactive) |
| CCN(Cc1ccccc1)C(=O)Cn1c(=O)n(C)c2cnc(-c3ccccc3)nc21 | 9.96% (inactive) |
| Oc1c(Cl)cc(Cl)c2cccnc12 | -83.9% (active) and -88% (active) and -90% (active) |
| O=C(Nc1ccncc1)Nc1ccc(-c2nc(N3CCOCC3)nc(N3C4CCC3COC4)n2)cc1 | -80% (active) |
| CCCCCC/C=C/C=C\CCCCCCCC(=O)O | 9.04% (inactive) |
| O=C(CN1C(=O)c2ccccc2S1(=O)=O)Nc1ccc(O)cc1 | 6.78% (inactive) |
| COc1ccnc(CS(=O)c2nc3ccc(OC(F)F)cc3[nH]2)c1OC (stereo not given) | 26.3% (inactive) and 7.86% (inactive) |
| CCCCOC(=O)c1cc2c(cn1)[nH]c1ccccc12 | 42.7% (inactive) and 253% (inactive) |
| COc1ccccc1OCC(O)CNC(C)C (stereo not given) | 17.1% (inactive) and 3.92% (inactive) |
| COCCOc1ccc2c(c1)ncn2-c1ccc2cccc(N3CCC(N)CC3)c2n1 | -89.9% (active) |
| CN(C)C(=O)c1ccc(S(=O)(=O)c2ccc(NC(=O)C(C)(O)C(F)(F)F)c(Cl)c2)cc1 (stereo not given) | -6.06% (inactive) |

| Compound | activity change, negative = inhibition |
| --- | --- |
| CNC(=O)c1ccccc1Nc1nc(Nc2ccc(N3CCOCC3)cc2OC)ncc1Cl | -73.7% (active) and -87.3% (active) |
| COC(=O)C[C@H]1C(C)(C)[C@@H](OC(C)=O)[C@@H]2CC3=C4CC(=O)O[C@@H](c5ccoc5)[C@]4(C)CCC3[C@@]1(C)C2=O (stereo not given in full) | 13.2% (inactive) |
| O=C(Nc1ccc(O)cc1)c1ccccc1O | 30.3% (inactive) |
| CCCCCCCCNC(C)C(O)c1ccc(SC(C)C)cc1 (stereo not given) | -84.8% (active) and -78% (active) and 18.5% (inactive) |
| CCC(=O)Nc1cccc(Oc2nc(Nc3ccc(N4CCN(C)CC4)cc3OC)ncc2Cl)c1 | 7.36% (inactive) |
| CC(=O)C(C#N)C(=O)Nc1cc(Br)ccc1Br (stereo not given) | -2.2% (inactive) and 12.8% (inactive) |
| CC1(C)CCC(c2ccc(Cl)cc2)=C(CN2CCN(c3ccc(C(=O)NS(=O)(=O)c4ccc(N[C@H](CCN5CCOCC5)CSc5ccccc5)c(S(=O)(=O)C(F)(F)F)c4)cc3)CC2)C1 | -89% (active) |
| Cc1cccc(Nc2nc(-c3ccncc3)cs2)c1 | 107% (inactive) |
| CCCN(CCC)CC1CCCCN1CCNC(=O)N1c2ccccc2C(=O)Nc2cccnc21 (stereo not given) | 3.45% (inactive) |
| COC1=CC(=O)C(=O)C/C1=C\C=C\c1ccccc1 | -4.53% (inactive) |
| c1ccc2[nH]c(-c3nc4ccccc4[nH]3)nc2c1 | 156% (inactive) |
| COC(=O)[C@]12CCC(C)(C)C[C@@H]1[C@@H]1C(=O)C=C3[C@]4(C)C=C(C#N)C(=O)C(C)(C)[C@@H]4CC[C@@]3(C)[C@]1(C)CC2 | -87.4% (active) |
| Brc1cccc(Nc2ncnc3cc4nc[nH]c4cc23)c1 | 3.71% (inactive) |
| COc1cc2c(Oc3ccc(NC(=O)C4(C(=O)Nc5ccc(F)cc5)CC4)cc3F)ccnc2cc1OCCCN1CCOCC1 | -67.4% (inactive) |
| COc1cccc([C@H](O)C2CCN(CCc3ccc(F)cc3)CC2)c1OC | 11% (inactive) |
| CC12CCC3c4ccc(O)cc4CCC3C1C[C@H](O)[C@@H]2O (stereo not given in full) | -75.1% (active) |
| CN=C(NC#N)NCCSCc1csc(N=C(N)N)n1 | 21.3% (inactive) and 9.18% (inactive) |
| CN(C)N=Nc1ccc(C(=O)O)cc1 | 17.4% (inactive) |
| CS(=O)(=O)Nc1cc2occ(NC=O)c(=O)c2cc1Oc1ccccc1 | 15.7% (inactive) |
| COc1cc2c(cc1OC)CN(CCc1ccc(NC(=O)c3cc(OC)c(OC)cc3NC(=O)c3cnc4ccccc4c3)cc1)CC2 | 1.38% (inactive) |
| CC(C)Cc1sc(N)nc1-c1ccc(P(=O)(O)O)o1 | 7.23% (inactive) |
